Measured values published in PubChem BioAssay AID2113 (National Center for Advancing Translational Sciences (NCATS), 2009).
Inconclusive results are not listed. Calls of active or inactive are those of the source. The call rests on the fitted dose curve; in most records, active means well fitted curve in either direction with a large enough effect; inconclusive means small, poorly fitted or top-dose-only effect; inactive means no such curve, though single readings can be large or run the other way.

target: Lysosomal alpha-glucosidase (Homo sapiens) (UniProt P10253); assay: Confirmation of Inhibitors and Activators of Human alpha-Glucosidase From Spleen Homogenate; settings: alpha-glucosidase enzyme activity; series mostly up to 60.5 µM; activity change, both directions: at the top concentration; further: 0% is about no effect
Text: NIH Chemical Genomics Center [NCGC]
NIH Molecular Libraries Probe Production centers Network [MLPCN]
Assay Submitter (PI): Wei Zheng
Alpha-glucosidase is responsible for hydrolysis of terminal, non-reducing 1,4-linked alpha-D-glucose residues with release of alpha-D-glucose. It is a lysosomal hydrolase that is required for the degradation of a small percentage (1-3%) of cellular glycogen in human. Deficiency of this enzyme results in glycogen-storage disease type II (GSDII), also referred to as Pompe disease, an autosomal recessive disorder. Structurally normal glycogen is accumulated in lysosomes and cytoplasm in affected patients, primarily in muscle tissues. Excessive glycogen storage within lysosomes may interrupt normal functioning of other organelles and leads to cellular injury. In turn, this leads to enlargement and dysfunction of the entire organ involved (eg, cardiomyopathy and muscle weakness).
It has reported that the improper folding and trafficking of alpha-glucosidase resultinged from the genetic mutations may account for a significant number of Pomrope patients. […] We optimized this alpha-glucosidase assay in 1536-well plate format for identifying the novel small molecule inhibitors with the structures other than the sugar analogs in order to develop the new pharmacological chaperones. In particular, this assay is directed towards discovering compounds active in a more natural setting, tissue homogenate, that may have been missed by screens of the purified enzyme under more stringent conditions. This assay attempted to confirm hits from the primary screening.
NCGC Assay Protocol Summary:
This is a fluorogenic enzyme assay with 4-methylumbelliferyl-alpha-D-glucopyranoside as the substrate and human spleen homogenate containing alpha-glucosidase as the enzyme preparation. Upon hydrolysis of this fluorogenic substrate, the resulting product, 4-methylumbelliferone (which excites at 365 nm and emits at 440 nm) can be detected by a fluorescence plate reader. Data were normalized to the controls for basal activity (without enzyme) and 100% activity (with enzyme). The AC50 values were determined from concentration-response data modeled with the standard Hill equation.
Assay buffer: 50 mM citric acid (titrated with potassium phosphate to pH 5.0), 0.01% Tween-20 (pH 5.0 is an optimal condition for this enzyme assay)
1536-well assay protocol for the alpha-glucosidase from human spleen homogenate:
(1) Add 2 ul/well spleen homogenate (1 ug)
(2) Add 23 nL compounds in DMSO solution. The final titration was 0.5 nM to 58 uM.
(3) Add 2 ul of substrate (1 mM final)
(4) Incubate at 37 C for 40 min
(5) Add 2 ul stop solution (1M NaOH and 1M Glycine mixture, pH 10)
(6) Detect the assay plate in a ViewLux plate reader (PerkinElmer) with Ex=365 nm and Em=440nm.
Keywords: Alpha-glucosidase, Pompe Disease, pharmacological chaperone, chaperone therapy, high throughput screening, alpha-glucosidase inhibitor, MLSMR, MLSCN, NIH Roadmap, qHTS and NCGC

Structure (SMILES) | activity change, both directions | outcome
CCOc1ccc2cc(C#N)c(=O)oc2c1 | 2.73% (inactive) | 
COc1ccc(Cc2nccc3cc(OC)c(OC)cc23)cc1OC | -1.95% (inactive) | 
O[C@@H]1[C@H](O)[C@H]2[C@@H](O)CCN2C[C@@H]1O | -100% [at 286 µM] (inactive) | 
CC(C)(C)c1cc(C=C(C#N)C#N)cc(C(C)(C)C)c1O | 2.31% (inactive) | 
O[C@H]1[C@H](O)[C@@H](O)CN2CC[C@H](O)[C@H]12 |  | inactive
Cc1cc(C(=O)CS(=O)(=O)c2ccc(F)cc2)cc(C)c1OC(=O)N(C)C | 1.6% [at 31.5 µM] (inactive) | 
Cc1cc(/C=C2\C(=O)NC(=O)N(c3ccc(F)cc3)C2=O)c(C)n1-c1ccc(C(=O)O)cc1 | -12.7% (inactive) | 
CC(=O)Nc1ccc(OC(=O)c2ccccc2N)cc1 | 6.2% [at 31.5 µM] (inactive) | 
OC[C@@H]1[C@@H](O)[C@H](O)[C@H]2[C@@H](O)CCN21 | -42.7% (inactive) | 
O=C(O)c1ccccc1-c1c2cc(Br)c(=O)cc-2oc2[c]([Hg])c(O)c(Br)cc12 | -2.07% [at 286 µM] (inactive) | 
Cc1cc(/C=C2/C(=O)NC(=O)N(Cc3ccco3)C2=O)c(C)n1-c1ccc(C(=O)O)cc1 | -16.4% (inactive) | 
CCCCC/C=C\C/C=C\C/C=C\C/C=C\CCCC(=O)NCCCC(=O)O | -9.01% (inactive) | 
C/C(O)=C(/C#N)C(=O)Nc1cc(Br)ccc1Br | -58.7% (inactive) | 
C/C=C(/C)C(=O)O[C@H]1C(C)=C2C([C@@H]1OC(=O)CCCCCCC)[C@@](C)(OC(C)=O)C[C@@H](OC(=O)CCC)[C@@]1(O)[C@H]2OC(=O)[C@@]1(C)O (stereo not given in full) | -6.96% (inactive) | 
CC(=O)[O][Hg][c]1ccccc1 | 5.66% [at 286 µM] (inactive) | 
